{"source": "PubChem BioAssay AID463173", "about": "(ICCB-Longwood Screening Facility, Harvard Medical School, 2010)", "note": "The campaign covered roughly 52,000 compounds. About 4,300 (8.3%) were called active. Cut-off read from the data, not from the text of the source: active = survival mostly below about 52% (no sharp cut-off); inactive = mostly above about 56%. The entries come from a sample that favours actives as a whole.", "data": [{"tested_on": "DeltatarO mutant", "test": "S. aureus survival, RN4220 and DeltatarO strains – OD600, teichoic acid synthesis inhibitors, primary screen (AID 463173)", "details": "S. aureus RN4220 wild type/DeltatarO growth, OD600, 18 h, stronger effect = lower value, screened at 18.75 µg/mL (by protocol)", "values": [{"smiles": "COc1ccc(-c2cnnn2-c2ccc(NC(=O)c3ccccc3OC)cc2)cc1", "survival": "107% (inactive)"}, {"smiles": "COc1ccc(CCCc2n[nH]c(=S)o2)c(C)c1", "survival": "94% (inactive)"}, {"smiles": "CCCCc1nn2c(=O)cc(COC(=O)c3ccccc3C)nc2s1", "survival": "83% (inactive)"}, {"smiles": "CCCCNC(=O)C1CCN(c2nc3ccccc3nc2C(F)(F)F)CC1", "survival": "115% (inactive)"}, {"smiles": "O=C(Cc1ccccc1)Nc1nnc2n1CCS2", "survival": "71% (inactive)"}, {"smiles": "CC(C)(C)c1ccc(S(=O)(=O)N2CCC(c3ccncc3)CC2)cc1", "survival": "109% (inactive)"}, {"smiles": "Cc1cc(C)cc(NC(=O)CSc2nc(-c3ccccc3)c3cc(F)ccc3n2)c1", "survival": "87% (inactive)"}, {"smiles": "CCOC(=O)c1cc2c(=O)n3ccccc3nc2n(CC2CCCO2)c1=NC(=O)c1ccccc1Br", "note": "(configuration not stated)", "survival": "47% (active)"}, {"smiles": "Clc1ccccc1CSc1nnc(C2CCNCC2)o1", "survival": "89% (inactive)"}, {"smiles": "CC1=C(C(=O)OCC2CCCO2)C(c2ccccc2)NC(=O)N1", "note": "(configuration not stated)", "survival": "102% (inactive)"}, {"smiles": "O=C(CSc1nc2ccsc2c(=O)n1-c1ccc(Br)cc1)NCc1ccccc1", "survival": "73% (inactive)"}, {"smiles": "CCCCNC(=O)CSc1nc2ccccc2nc1Cc1ccc(C)cc1", "survival": "87% (inactive)"}, {"smiles": "CN(C)c1ccc(-c2cc(-c3ccccc3)c(C#N)c(N)n2)cc1", "survival": "105% (inactive)"}, {"smiles": "Cc1ccc2nc(N3CCN(c4ccccc4)CC3)c3nnnn3c2c1", "survival": "88% (inactive)"}, {"smiles": "COc1ccc(-c2csc3nc(-c4ccc(F)cc4)oc(=O)c23)cc1OC", "survival": "48% (active)"}, {"smiles": "COc1ccc(NC(=O)c2cccn2-c2nnc(N3CCCCC3)s2)c(OC)c1", "survival": "98% (inactive)"}, {"smiles": "Cc1ccc2cccc(NC(=O)C(C)Oc3ccc(Cl)cc3Cl)c2n1", "note": "(configuration not stated)", "survival": "-2% (active)"}, {"smiles": "COc1ccc(CC(=O)Nc2ccc(-c3nc4ccccc4s3)c(C)c2)cc1OC", "survival": "37% (active)"}, {"smiles": "COc1ccc(CCNC(=O)CCc2c(C)nc3c(c(C)nn3-c3ccc(C)cc3)c2C)c(OC)c1", "survival": "107% (inactive)"}, {"smiles": "CCOc1ccc(CCNC(=O)c2cc3n(n2)CCCN(Cc2ccc(C)cc2)C3=O)cc1OCC", "survival": "112% (inactive)"}, {"smiles": "O=C(COc1ccccc1)Nc1sc2c(c1C(=O)Nc1ccccc1Cl)CCCCC2", "survival": "56% (active)"}, {"smiles": "O=C(O)c1cccnc1N1CCOCC1", "survival": "84% (inactive)"}, {"smiles": "O=C(c1cc2ccc3cccnc3c2[nH]1)N1CCCCC1", "survival": "69% (inactive)"}, {"smiles": "O=C(/C(=N/O)n1cncn1)c1ccc(Cl)cc1Cl", "survival": "72% (inactive)"}, {"smiles": "COc1ccc(OC)c(NC(=O)CSC2=Nc3ccccc3C3=NC(CC(=O)NCc4ccc(F)cc4)C(=O)N23)c1", "note": "(configuration not stated)", "survival": "52% (active)"}, {"smiles": "COc1ccc2oc(=O)cc(CN3CCN(c4ccc(F)cc4)CC3)c2c1", "survival": "61% (inactive)"}, {"smiles": "CCc1c(C)nc2nncn2c1Nc1ccc(Cl)cc1", "survival": "91% (inactive)"}, {"smiles": "O=C(CSC1=NC(=O)C(c2ccccc2)C(=O)N1)Nc1nncs1", "note": "(configuration not stated)", "survival": "70% (inactive)"}, {"smiles": "Cc1ccc2cccc(NC(=O)c3ccc(OC(C)C)cc3)c2n1", "survival": "95% (inactive)"}, {"smiles": "CCOC(=O)c1c(C)[nH]c(C)c1S(=O)(=O)NCC(=O)NCc1cccc(Br)c1", "survival": "130% (inactive)"}, {"smiles": "CCOCCCNC(=O)c1ccc(-n2c(-c3ccccc3)cc3c2CCCC3)cc1", "survival": "69% (inactive)"}, {"smiles": "CCCN1CCN(C(=O)Cn2c(-c3cccs3)cc3ccccc32)CC1", "survival": "95% (inactive)"}, {"smiles": "CCc1cc(=O)[nH]c(SCc2nc(-c3cccc(Cl)c3)no2)n1", "survival": "49% (inactive)"}, {"smiles": "Cc1ccc(Cn2nc(C)c(NC(=O)c3cc(-c4ccc(F)cc4)on3)c2C)cc1", "survival": "61% (inactive)"}, {"smiles": "CCN1CCC(N(Cc2ccc3c(c2)OCO3)C(=O)Nc2cccc(C)c2C)CC1", "survival": "94% (inactive)"}, {"smiles": "CCc1ccc(-n2nc(CO)c(C(=O)NCc3cccs3)n2)cc1", "survival": "60% (inactive)"}, {"smiles": "CCOC(=O)c1cnc(SC)nc1Nc1ccccc1", "survival": "84% (inactive)"}, {"smiles": "COc1ccccc1NS(=O)(=O)c1cn(C)c(C)n1", "survival": "37% (active)"}, {"smiles": "COc1cc2c(cc1OC)C(COc1cc(C)cc(C)c1)N(C(=O)c1ccc(S(=O)(=O)N3CCCC3)cc1)CC2", "note": "(configuration not stated)", "survival": "73% (inactive)"}, {"smiles": "CC1Cc2cc(S(=O)(=O)CCC(=O)NCc3ccccc3Cl)ccc2N1C(=O)C1CC1", "note": "(configuration not stated)", "survival": "89% (inactive)"}, {"smiles": "CCC(=O)N1c2ccc(S(=O)(=O)CCC(=O)NCc3ccccc3OC)cc2CC1C", "note": "(configuration not stated)", "survival": "90% (inactive)"}, {"smiles": "Cc1cc(-c2nc3ncccc3o2)ccc1NC(=O)COc1cc(C)c(Cl)c(C)c1", "survival": "65% (inactive)"}, {"smiles": "Cc1ccc(NC(=O)C2CCCN(S(=O)(=O)c3cccc4cccnc34)C2)c(C)c1", "note": "(configuration not stated)", "survival": "78% (inactive)"}, {"smiles": "Fc1ccc(CNc2nc(-c3ccccc3)cc(C(F)(F)F)n2)cc1", "survival": "4% (active)"}, {"smiles": "Cc1cccc(OCc2cc(=O)n3c4c(sc3n2)CCCC4)c1C", "survival": "131% (inactive)"}, {"smiles": "O=S1(=O)N=C(SCCO)c2ccccc21", "survival": "85% (inactive)"}, {"smiles": "CCOc1ccc(NC(=O)Cn2c3ncccc3c(=O)n2-c2ccc(CC)cc2)cc1", "survival": "85% (inactive)"}, {"smiles": "COc1ccc2c(c1)c(=O)c(C(=O)c1ccc(C)c(C)c1)cn2CC(=O)Nc1ccc2c(c1)OCCO2", "survival": "76% (inactive)"}, {"smiles": "COc1ccccc1NC(=O)c1sc2nc(-c3cc4ccccc4oc3=O)[nH]c(=O)c2c1C", "survival": "106% (inactive)"}, {"smiles": "O=C(Nc1cccc(Cl)c1N1CCOCC1)c1ccco1", "survival": "90% (inactive)"}, {"smiles": "Cc1ccc(CSc2oc(-c3cccs3)nc2S(=O)(=O)c2ccccc2)cc1", "survival": "65% (inactive)"}, {"smiles": "COc1cc(OC)cc(C(=O)Nc2ccc(-c3nc4cc(C(C)C)ccc4o3)cc2)c1", "survival": "45% (active)"}, {"smiles": "O=C(Nc1ccc2nc(SCCOc3ccccc3Cl)sc2c1)c1ccco1", "survival": "14% (active)"}, {"smiles": "CC(C)(C)c1ccc(-c2nc(NC(=O)CSc3ncnc4sc5c(c34)CCCC5)ns2)cc1", "survival": "57% (active)"}, {"smiles": "COc1ccc(NC(=O)C2CCN(S(=O)(=O)c3ccc4c(c3)CCCC(=O)N4)CC2)cc1Cl", "survival": "78% (inactive)"}, {"smiles": "O=C(COc1ccccc1)Nc1nnc(S(=O)(=O)Nc2ccccc2)s1", "survival": "79% (inactive)"}, {"smiles": "O=C(Cn1c(=O)n(-c2ccccc2)c(=O)c2ccc(C(=O)NCc3ccc4c(c3)OCO4)cc21)Nc1ccc(Br)cc1", "survival": "79% (inactive)"}, {"smiles": "COc1ccccc1C(=O)NC1(C(F)(F)F)C(=O)Nc2c1c(=O)[nH]c(=O)n2-c1ccc(F)cc1", "note": "(configuration not stated)", "survival": "190% (inactive)"}, {"smiles": "CCCCNC(=O)[C@@H](c1ccccc1)N1Cc2ccccc2C1=O", "survival": "54% (inactive)"}, {"smiles": "CCCCn1c(C2CC(=O)N(c3ccc(OCC)cc3)C2)nc2ccccc21", "note": "(configuration not stated)", "survival": "63% (inactive)"}, {"smiles": "Cc1ccc(-c2nn(CC(=O)NC3CCCC3)c3c2cnc2ccc(F)cc23)cc1C", "survival": "93% (inactive)"}, {"smiles": "Cc1ccc(O)c(NC(=O)CCSc2nc(-c3ccco3)cc(C(F)(F)F)n2)c1", "survival": "28% (active)"}, {"smiles": "Cc1ccccc1NC(=O)CCNC(=O)Cn1ccc2ccccc2c1=O", "survival": "70% (inactive)"}, {"smiles": "O=C(NCc1ccccc1)N1CCc2c(sc3c2CCCC3)C1c1ccccc1", "note": "(configuration not stated)", "survival": "75% (inactive)"}, {"smiles": "Cc1cccc(CCNC(=O)c2ccc(CSCc3cccc(Cl)c3)o2)c1", "survival": "70% (inactive)"}, {"smiles": "CCc1ccc(-c2nn(CC(=O)NCc3ccccc3)c3c2cnc2ccc(F)cc23)cc1", "survival": "92% (inactive)"}, {"smiles": "CCOc1ccc(CNC(=O)CN2C(=O)CCn3nc(-c4cn(C)c5ccccc45)cc32)cc1OC", "survival": "-4% (active)"}, {"smiles": "COc1ccc(CNC(=O)CN2C(=O)CCn3nc(-c4cn(C)c5ccccc45)cc32)cc1", "survival": "96% (inactive)"}, {"smiles": "CCOc1ccccc1CNC(=O)CN1C(=O)CCn2nc(-c3cn(C)c4ccccc34)cc21", "survival": "66% (inactive)"}, {"smiles": "CCc1ccccc1NC(=O)CSc1nnc(-c2ccc(OC)cc2)s1", "survival": "80% (inactive)"}, {"smiles": "Cc1ccc(C(=O)Nc2ccc3nc(SCC(=O)N4CCCc5ccccc54)sc3c2)cc1", "survival": "80% (inactive)"}, {"smiles": "CCOc1ccc(CNc2cc(C)nc3nc(-c4cccc(C)c4)nn23)cc1OC", "survival": "95% (inactive)"}, {"smiles": "CCCCN(CC)CCCNC(=O)CN1C(=O)CSc2ccc(S(=O)(=O)N3CCOCC3)cc21", "survival": "97% (inactive)"}, {"smiles": "O=C(NCC1CCN(Cc2cccc(Cl)c2)CC1)Nc1cc(Cl)ccc1Cl", "survival": "17% (active)"}, {"smiles": "Cc1ccc(CN2CCC(CNC(=O)Nc3cccc(Cl)c3C)C2)cc1", "note": "(configuration not stated)", "survival": "75% (inactive)"}, {"smiles": "O=C(NCC1CCN(Cc2ccccc2F)CC1)Nc1ccc(F)c(Cl)c1", "survival": "100% (inactive)"}, {"smiles": "Cc1ccc(NC(=O)NCC2CCN(Cc3cccc(Cl)c3)CC2)cc1Cl", "survival": "-5% (active)"}, {"smiles": "O=C(NCC1CCN(Cc2cccc(Cl)c2)CC1)Nc1ccc(F)c(Cl)c1", "survival": "55% (inactive)"}, {"smiles": "Cc1ccc(CN2CCC(CNC(=O)Nc3ccccc3F)CC2)cc1", "survival": "113% (inactive)"}, {"smiles": "COc1ccc(Cn2ccnc2SCC(=O)Nc2ccc3c(c2)OCCO3)cc1", "survival": "94% (inactive)"}, {"smiles": "CCCCN(CC)C(=O)c1cc2c(=O)n3cccc(C)c3nc2s1", "survival": "54% (inactive)"}, {"smiles": "CCCCN(CC)C(=O)c1cc2c(=O)n3ccccc3nc2n1C", "survival": "50% (inactive)"}, {"smiles": "CCCCN(CCCC)C(=O)c1cc2c(=O)n3cccc(C)c3nc2s1", "survival": "-13% (active)"}, {"smiles": "CCCCN(CC)C(=O)c1cc2c(=O)n3cccc(C)c3nc2n1C", "survival": "56% (active)"}, {"smiles": "CCOC(=O)CNC(=O)c1cc2c(=O)n3cccc(C)c3nc2n1C", "survival": "102% (inactive)"}, {"smiles": "CCCN(CCC)C(=O)c1cc2c(=O)n3cccc(C)c3nc2s1", "survival": "56% (inactive)"}, {"smiles": "CCCCc1ccc(NC(=O)c2cc3c(=O)n4ccccc4nc3s2)cc1", "survival": "89% (inactive)"}, {"smiles": "Cc1cccn2c(=O)c3cc(C(=O)NC(C)C)n(C)c3nc12", "survival": "53% (active)"}, {"smiles": "CCCN(CCC)C(=O)c1cc2c(=O)n3cccc(C)c3nc2n1C", "survival": "62% (inactive)"}, {"smiles": "O=C(NCc1ccc(F)cc1)c1cc2c(=O)n3ccccc3nc2s1", "survival": "140% (inactive)"}, {"smiles": "CCCCN(CCCC)C(=O)c1cc2c(=O)n3ccccc3nc2s1", "survival": "39% (active)"}, {"smiles": "Cc1cccn2c(=O)c3cc(C(=O)NC(C)(C)C)n(C)c3nc12", "survival": "61% (inactive)"}]}]}
